Experimental findings from PubChem BioAssay AID2810 (NMMLSC, 2010) are described below.

In all, about 1,200 compounds went through this assay and about 65 (5%) were called active. This is one part of a sample in which actives are shown more often than they occur.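 How the source made its calls: active means at either tested dose, response and 90th-percentile vesicle-stain brightness of CD8 cells under set limits and under 9% cells vesicle-bound; inactive means the rest.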

This assay can be described thus: modulators of CD8 T cell-vesicle binding, confirmation, cherry-picked primary hits, two concentrations (AID 2810).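 On percent response (vesicle binding): ratio of mean FL2 vesicle stain of CD8+ cells to that row's control.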 To be noted: 2C CD8+ T cell-vesicle binding, flow cytometry; for double positive events: CD8+/vesicle+ events. In general terms: In flow cytometry, cells or beads pass a laser one at a time.
The mark [1] stands for this setting: at 15.4 µM, stronger effect = lower value.

For `NC(=O)CCS(=O)(=O)CCN1CCN(S(=O)(=O)c2ccc3c(c2)CCC3)CC1`, the double positive events by setting is: (at 7.7 µM) 17.1%; under setting [1], 7.7%. In addition, the percent response (vesicle binding) is 43.5% (active) under setting [1] and 183% (response, at 7.7 µM).

With `O=C(NCCN1CCN(c2ccccc2)CC1)c1cccc(Br)c1`, the double positive events (at 7.7 µM) was 24.2% and the double positive events under setting [1] was determined as 13.3%. The percent response (vesicle binding) was 252% (inactive) under setting [1] and 278% (response, at 7.7 µM).

Take `O=C(NN1C(=O)C2C3C=CC([C@H]4CC34)[C@@H]2C1=O)c1ccc(Br)cc1` (stereo partly specified): the double positive events turned out to be 33.5% (at 7.7 µM) and 31.2% under setting [1]. Besides, the percent response (vesicle binding) was 590% (inactive) under setting [1] and 1000% (response, at 7.7 µM).

In turn, `CCN1CCN(c2ccc(NC(=O)c3cc4ccccc4cc3OC)cc2C)CC1` returned a double positive events (at 7.7 µM) of 21.2% and a double positive events under setting [1] of 1.8%. In addition, the percent response (vesicle binding) reads like this: under setting [1], 55.9% (active); (response, at 7.7 µM) 373%.

Regarding `COc1ccc2nc(SCC(=O)Nc3ccc4c(c3)OCCO4)[nH]c2c1`, the double positive events was 10.5% (at 7.7 µM) and 19.8% under setting [1]. The percent response (vesicle binding) reads like this: under setting [1], 168% (inactive); (response, at 7.7 µM) 164%.

In the case of `CCC(=O)NC(NC(=S)Nc1c(C)n(C)n(-c2ccccc2)c1=O)C(Cl)(Cl)Cl` (stereo unspecified), the double positive events is, setting by setting: (at 7.7 µM) 16.1%; under setting [1], 13.9%. The percent response (vesicle binding) was 129% (inactive) under setting [1] and 201% (response, at 7.7 µM).

In the case of `O=C(Nc1nnc(C2=COCCO2)o1)C1CCCCC1`, the double positive events reads like this: (at 7.7 µM) 47.3%; under setting [1], 23%. The percent response (vesicle binding) is 200% (inactive) under setting [1] and 280% (response, at 7.7 µM).

`O=C(c1ccc(N2C(=O)C3CC=C(Cl)CC3C2=O)cc1)N1CCCCC1` (stereo unspecified): the double positive events came out at 19.3% (at 7.7 µM) and 5.2% under setting [1]. Moreover, the percent response (vesicle binding) is, setting by setting: under setting [1], 56.9% (active); (response, at 7.7 µM) 195%.

As for `CC(=O)NN1C(=O)c2ccccc2NC1c1ccco1` (stereo unspecified), the double positive events is, setting by setting: (at 7.7 µM) 23%; under setting [1], 11.1%. Moreover, the percent response (vesicle binding) reads like this: under setting [1], 280% (inactive); (response, at 7.7 µM) 361%.

On to `CCSc1nnc(NC(=O)c2ccc(F)c(S(=O)(=O)N3CCOCC3)c2)s1`, for which the double positive events reads like this: (at 7.7 µM) 23.7%; under setting [1], 34.2%. Besides, the percent response (vesicle binding) was 203% (inactive) under setting [1] and 209% (response, at 7.7 µM).

As to `COc1ccc(NC(=O)Cc2ccc(C)c(C)c2)cc1S(=O)(=O)N1CCCCC1`, the double positive events is 37.7% (at 7.7 µM) and 10.7% under setting [1]. The percent response (vesicle binding) was 257% (inactive) under setting [1] and 649% (response, at 7.7 µM).

For the compound `O=S(=O)(NN=C1CCCCCCC1)c1ccc(Br)cc1`, the double positive events is 13.7% (at 7.7 µM) and 7.3% under setting [1]. The percent response (vesicle binding) under setting [1] is 144% (inactive) and the percent response (vesicle binding) (response, at 7.7 µM) came to 120%.

`Cc1ccc(NC(=O)COC(=O)c2c(-c3ccccc3)noc2C)c(C)c1`: the double positive events is, setting by setting: (at 7.7 µM) 5.6%; under setting [1], 14.4%. The percent response (vesicle binding) was 137% (inactive) under setting [1] and 226% (response, at 7.7 µM).

`O=C(CN1C(=O)COc2ccc(S(=O)(=O)N3CCCC3)cc21)NC1CC1`: the double positive events is 21.1% (at 7.7 µM) and 16.7% under setting [1]. Further, the percent response (vesicle binding) under setting [1] was 459% (inactive) and the percent response (vesicle binding) (response, at 7.7 µM) was determined as 268%.

The compound `CCCOc1ccc(C2=CC(=O)C[C@H](c3ccc(OC)cc3)C2)cc1` gave a double positive events (at 7.7 µM) of 11% and a double positive events under setting [1] of 10.3%. Moreover, the percent response (vesicle binding) under setting [1] is 69.4% (inactive) and the percent response (vesicle binding) (response, at 7.7 µM) came to 126%.

Regarding `Cc1c(C(=O)N(C)Cc2ccccc2)oc2ccc(S(=O)(=O)N3CCCC3)cc12`, the double positive events by setting is: (at 7.7 µM) 25.6%; under setting [1], 12.7%. The percent response (vesicle binding) is, setting by setting: under setting [1], 191% (inactive); (response, at 7.7 µM) 229%.

As for `C[N+]1(C)CC2([N+](=O)[O-])CC=C(Oc3ccccc3)C([N+](=O)[O-])(C2)C1` (stereo unspecified), the double positive events was 28.9% (at 7.7 µM) and 3.4% under setting [1]. Also, the percent response (vesicle binding) under setting [1] is 49.5% (active) and the percent response (vesicle binding) (response, at 7.7 µM) was determined as 485%.

As for `COc1ccc(Cl)cc1NC(=O)/C=C/C(=O)O`, the double positive events is, setting by setting: (at 7.7 µM) 13.3%; under setting [1], 24.2%. Also, the percent response (vesicle binding) reads like this: under setting [1], 251% (inactive); (response, at 7.7 µM) 192%.

For `COc1cccc(-c2ccc(NC(=O)C3CCCN(Cc4cc(C)[nH]n4)C3)cc2)c1` (stereo unspecified), the double positive events (at 7.7 µM) was 11.6% and the double positive events under setting [1] was 32.2%. Further, the percent response (vesicle binding) was 350% (inactive) under setting [1] and 192% (response, at 7.7 µM).

On to `c1ccc2c(c1)COC(CN1CCCCC1)OC2`, for which the double positive events came to 12.3% (at 7.7 µM) and 10.2% under setting [1]. The percent response (vesicle binding) reads like this: under setting [1], 418% (inactive); (response, at 7.7 µM) 439%.

Turning to `COc1ccc([C@H]2CC(=O)C=C(c3c(C)cc(C)cc3C)C2)cc1`, the double positive events runs as follows: (at 7.7 µM) 12.5%; under setting [1], 5.7%. Besides, the percent response (vesicle binding) was 49.9% (active) under setting [1] and 132% (response, at 7.7 µM).

Turning to `CC(C)(C)NC(=O)COc1ccc(CNCc2cccnc2)cc1`, the double positive events runs as follows: (at 7.7 µM) 31%; under setting [1], 21.6%. The percent response (vesicle binding) was 446% (inactive) under setting [1] and 334% (response, at 7.7 µM).

In the case of `O=C1c2cccc3c2[C@H](CCC3)CN1[C@@H]1CN2CCC1CC2`, the double positive events came to 19.9% (at 7.7 µM) and 28.1% under setting [1]. The percent response (vesicle binding) is 727% (inactive) under setting [1] and 238% (response, at 7.7 µM).

Take `COc1ccc(-c2cc(CNS(=O)(=O)c3ccc(NC(C)=O)cc3)on2)cc1`: the double positive events by setting is: (at 7.7 µM) 23.7%; under setting [1], 2.2%. The percent response (vesicle binding) runs as follows: under setting [1], 18.8% (active); (response, at 7.7 µM) 277%.

`COc1ccc(NS(=O)(=O)c2cc(NC(=O)C3CC3)ccc2N2CCCCC2)cc1`: the double positive events by setting is: (at 7.7 µM) 9.3%; under setting [1], 3.4%. Further, the percent response (vesicle binding) under setting [1] was 36.1% (active) and the percent response (vesicle binding) (response, at 7.7 µM) is 138%.

For `CC(C)(C)NC(=O)CON=C1c2ccccc2-c2ccccc21`, the double positive events reads like this: (at 7.7 µM) 8.8%; under setting [1], 30.6%. In addition, the percent response (vesicle binding) reads like this: under setting [1], 361% (inactive); (response, at 7.7 µM) 203%.

`CCC(C)c1ccc(NC(=O)NCc2cccnc2)cc1` (stereo unspecified) returned a double positive events (at 7.7 µM) of 8.6% and a double positive events under setting [1] of 27.9%. The percent response (vesicle binding) is, setting by setting: under setting [1], 260% (inactive); (response, at 7.7 µM) 356%.

Take `Cc1cc(C(=O)COC(=O)Cc2ccc(Cl)cc2)c(C)n1C`: the double positive events was determined as 13.6% (at 7.7 µM) and 22.5% under setting [1]. Besides, the percent response (vesicle binding) is 160% (inactive) under setting [1] and 226% (response, at 7.7 µM).

With `CCOc1ccccc1NC(=O)C(OC(=O)c1ccccc1O)c1ccccc1` (stereo unspecified), the double positive events is 6.9% (at 7.7 µM) and 21.5% under setting [1]. Moreover, the percent response (vesicle binding) was 190% (inactive) under setting [1] and 189% (response, at 7.7 µM).

Turning to `COc1ccc([C@H]2CC(=O)C=C(c3ccc(OC)nc3)C2)cc1`, the double positive events reads like this: (at 7.7 µM) 14.2%; under setting [1], 9.6%. The percent response (vesicle binding) is 212% (inactive) under setting [1] and 129% (response, at 7.7 µM).

As for `COc1ccc(CNC(=O)COC(=O)CCN2C(=O)C3CC=CCC3C2=O)cc1OC` (stereo unspecified), the double positive events reads like this: (at 7.7 µM) 41.8%; under setting [1], 29.1%. Besides, the percent response (vesicle binding) by setting is: under setting [1], 307% (inactive); (response, at 7.7 µM) 239%.

As for `Cc1sc(NC(=O)CN2CCOCC2)c(C#N)c1C`, the double positive events by setting is: (at 7.7 µM) 10.4%; under setting [1], 29%. The percent response (vesicle binding) is 344% (inactive) under setting [1] and 364% (response, at 7.7 µM).

As to `Cc1ccc(NC(=S)N(CCCN2CCOCC2)Cc2cccs2)c(C)c1`, the double positive events (at 7.7 µM) came to 8.8% and the double positive events under setting [1] came out at 24.8%. In addition, the percent response (vesicle binding) is 268% (inactive) under setting [1] and 149% (response, at 7.7 µM).

In the case of `COc1ccccc1NS(=O)(=O)c1ccc(C)c(NC(=O)c2ccc(S(=O)(=O)N3CCCCCC3)cc2)c1`, the double positive events runs as follows: (at 7.7 µM) 11.9%; under setting [1], 35.5%. Also, the percent response (vesicle binding) is, setting by setting: under setting [1], 332% (inactive); (response, at 7.7 µM) 182%.
